This note sets out measurements from paper PMC7862700, “An all-to-all approach to the identification of sequence-specific readers for epigenetic DNA modifications on cytosine”.

Common to all, as to experiment: DAPPL (digital affinity profiling via proximity ligation, sequencing); 10 mM Tris-HCl pH 7.5, 50 mM NaCl, 1 mM DTT, 4% glycerol, room temperature, 30 min; GST-TFs on glutathione beads, 16-mer random dsDNA library, 0.1% formaldehyde crosslink after washing; high values mean tight binding
Experiment [1] addresses T1, FEV (Homo sapiens, UniProt Q99581 1-238).
T1 sequence: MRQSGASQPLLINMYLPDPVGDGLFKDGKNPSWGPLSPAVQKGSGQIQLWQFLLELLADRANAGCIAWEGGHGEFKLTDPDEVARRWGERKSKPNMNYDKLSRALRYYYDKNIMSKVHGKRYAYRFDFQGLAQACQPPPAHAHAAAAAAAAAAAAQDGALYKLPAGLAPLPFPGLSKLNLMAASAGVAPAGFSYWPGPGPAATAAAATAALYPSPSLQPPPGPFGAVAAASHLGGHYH
As to conditions: protein: recombinant; tags: N-terminal GST; dsDNA, one strand shown. In a few lines:
(§1)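 A tag-only sample was pooled with DNA-barcoded human transcription factors that had been expressed in yeast as GST fusions and captured on glutathione beads. The pools were incubated for 30 min at room temperature with 200 nmole of a random double-stranded 16-mer DNA library in Tris/NaCl/DTT/glycerol buffer, then washed, crosslinked with 0.1% formaldehyde, proximity-ligated (BsaI/T4 ligase, 1 h, 37 °C), PCR-amplified and sequenced on an Illumina NextSeq500. Binding signal is each hexamer's read frequency for a factor divided by its frequency for the tag-only sample.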

Experiment [2] concerns the target ETV5 (Homo sapiens, UniProt P41161 1-510). As to conditions: protein: recombinant; tags: N-terminal GST; dsDNA, one strand shown. The gist of the method:
as §1

Experiment [3] concerns the target HSF1 (Homo sapiens, UniProt Q00613 1-529). As to conditions: protein: recombinant; tags: N-terminal GST; chain copies: 3; dsDNA, one strand shown. The gist of the method:
as §1

In experiment [4] the target is T2, SPIC (Homo sapiens, UniProt Q8N5J4 1-248).
T2 sequence: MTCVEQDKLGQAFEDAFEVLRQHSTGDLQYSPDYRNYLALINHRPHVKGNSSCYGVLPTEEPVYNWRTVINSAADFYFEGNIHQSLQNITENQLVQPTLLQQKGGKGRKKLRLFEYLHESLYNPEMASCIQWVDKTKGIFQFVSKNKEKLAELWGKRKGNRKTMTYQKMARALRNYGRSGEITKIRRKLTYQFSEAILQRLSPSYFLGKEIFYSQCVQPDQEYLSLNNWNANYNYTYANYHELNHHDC
As to conditions: protein: recombinant; tags: N-terminal GST; dsDNA, one strand shown. In a few lines:
as §1

In experiment [5] the target is ELF4 (Homo sapiens, UniProt Q99607 1-663). As to conditions: protein: recombinant; tags: N-terminal GST; dsDNA, one strand shown. The gist of the method: as §1
Experiment [6] addresses T3, ELK4 (Homo sapiens, UniProt P28324-2 1-405).
T3 sequence: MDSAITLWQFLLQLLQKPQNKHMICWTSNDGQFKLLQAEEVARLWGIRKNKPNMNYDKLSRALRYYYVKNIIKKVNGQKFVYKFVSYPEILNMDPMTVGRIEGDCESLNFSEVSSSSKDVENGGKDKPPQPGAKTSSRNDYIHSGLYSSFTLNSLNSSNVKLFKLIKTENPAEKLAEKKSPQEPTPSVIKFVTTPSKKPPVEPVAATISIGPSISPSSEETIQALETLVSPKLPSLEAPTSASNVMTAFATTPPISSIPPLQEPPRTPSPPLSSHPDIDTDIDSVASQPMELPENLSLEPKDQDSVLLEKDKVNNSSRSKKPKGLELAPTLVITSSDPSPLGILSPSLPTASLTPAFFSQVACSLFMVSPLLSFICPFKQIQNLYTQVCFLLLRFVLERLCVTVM
As to conditions: protein: recombinant; tags: N-terminal GST; dsDNA, one strand shown. The gist of the method:
as §1

Experiment [7] concerns the target T4, ETV2 (Homo sapiens, UniProt O00321 1-342).
T4 sequence: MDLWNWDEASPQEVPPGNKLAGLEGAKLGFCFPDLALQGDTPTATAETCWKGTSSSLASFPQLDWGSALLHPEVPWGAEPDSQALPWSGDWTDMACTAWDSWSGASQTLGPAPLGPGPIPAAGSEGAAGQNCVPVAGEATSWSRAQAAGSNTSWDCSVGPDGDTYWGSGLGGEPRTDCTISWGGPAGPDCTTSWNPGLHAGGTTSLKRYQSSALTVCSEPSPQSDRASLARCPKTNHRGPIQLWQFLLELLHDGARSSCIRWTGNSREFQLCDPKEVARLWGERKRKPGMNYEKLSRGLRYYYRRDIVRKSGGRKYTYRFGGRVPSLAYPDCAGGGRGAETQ
As to conditions: protein: recombinant; tags: N-terminal GST; dsDNA, one strand shown. In a few lines:
as §1

Experiment [8] deals with T5, ELF3 (Homo sapiens, UniProt P78545 1-371).
T5 sequence: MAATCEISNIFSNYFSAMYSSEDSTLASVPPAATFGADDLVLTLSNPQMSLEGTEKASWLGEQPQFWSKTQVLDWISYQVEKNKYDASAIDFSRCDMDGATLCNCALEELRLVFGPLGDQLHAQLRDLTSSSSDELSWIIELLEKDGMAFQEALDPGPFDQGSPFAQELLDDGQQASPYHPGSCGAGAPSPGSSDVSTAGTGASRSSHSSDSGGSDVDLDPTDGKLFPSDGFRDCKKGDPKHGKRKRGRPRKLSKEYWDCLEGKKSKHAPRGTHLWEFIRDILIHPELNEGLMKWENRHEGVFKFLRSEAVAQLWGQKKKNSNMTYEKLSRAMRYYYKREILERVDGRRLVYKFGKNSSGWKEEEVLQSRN
As to conditions: protein: recombinant; tags: N-terminal GST; dsDNA, one strand shown. The gist of the method:
as §1

The target in experiment [9] is CRX (Homo sapiens, UniProt O43186 1-299). As to conditions: protein: recombinant; tags: N-terminal GST; dsDNA, one strand shown. The gist of the method: as §1
Experiment [10] concerns the target ETV1 (Homo sapiens, UniProt P50549 1-477). As to conditions: protein: recombinant; tags: N-terminal GST; dsDNA, one strand shown. The gist of the method: as §1
Experiment [11] addresses T6, ERF (Homo sapiens, UniProt P50548 1-548).
T6 sequence: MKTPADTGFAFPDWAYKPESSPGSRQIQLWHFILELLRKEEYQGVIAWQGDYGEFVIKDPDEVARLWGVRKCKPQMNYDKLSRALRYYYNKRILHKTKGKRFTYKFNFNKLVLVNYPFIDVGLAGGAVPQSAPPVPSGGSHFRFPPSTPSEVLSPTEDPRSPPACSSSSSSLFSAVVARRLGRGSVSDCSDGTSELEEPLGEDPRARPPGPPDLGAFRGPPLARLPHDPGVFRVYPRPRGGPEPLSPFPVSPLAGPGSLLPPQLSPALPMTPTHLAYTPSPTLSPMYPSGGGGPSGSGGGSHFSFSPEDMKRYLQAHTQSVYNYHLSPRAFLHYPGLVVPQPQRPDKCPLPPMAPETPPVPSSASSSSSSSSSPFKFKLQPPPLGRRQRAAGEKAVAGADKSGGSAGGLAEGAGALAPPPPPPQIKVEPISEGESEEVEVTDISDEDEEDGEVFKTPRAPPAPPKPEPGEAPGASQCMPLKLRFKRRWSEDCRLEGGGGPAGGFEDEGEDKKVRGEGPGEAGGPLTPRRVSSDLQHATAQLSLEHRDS
As to conditions: protein: recombinant; tags: N-terminal GST; dsDNA, one strand shown. In a few lines:
as §1

Experiment [12] addresses T7, ETV3L (Homo sapiens, UniProt Q6ZN32 1-361).
T7 sequence: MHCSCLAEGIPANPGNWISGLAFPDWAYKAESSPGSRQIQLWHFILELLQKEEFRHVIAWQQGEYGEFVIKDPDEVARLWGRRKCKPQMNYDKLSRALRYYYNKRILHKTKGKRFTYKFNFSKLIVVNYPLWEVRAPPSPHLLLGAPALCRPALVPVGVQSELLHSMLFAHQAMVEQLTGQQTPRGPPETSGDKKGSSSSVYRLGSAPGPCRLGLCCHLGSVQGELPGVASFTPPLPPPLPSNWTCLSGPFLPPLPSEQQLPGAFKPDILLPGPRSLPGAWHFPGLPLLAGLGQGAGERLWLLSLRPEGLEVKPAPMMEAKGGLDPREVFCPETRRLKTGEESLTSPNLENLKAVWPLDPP
As to conditions: protein: recombinant; tags: N-terminal GST; dsDNA, one strand shown. The gist of the method:
as §1

In experiment [13] the target is T8, ETS2 (Homo sapiens, UniProt P15036 1-469).
T8 sequence: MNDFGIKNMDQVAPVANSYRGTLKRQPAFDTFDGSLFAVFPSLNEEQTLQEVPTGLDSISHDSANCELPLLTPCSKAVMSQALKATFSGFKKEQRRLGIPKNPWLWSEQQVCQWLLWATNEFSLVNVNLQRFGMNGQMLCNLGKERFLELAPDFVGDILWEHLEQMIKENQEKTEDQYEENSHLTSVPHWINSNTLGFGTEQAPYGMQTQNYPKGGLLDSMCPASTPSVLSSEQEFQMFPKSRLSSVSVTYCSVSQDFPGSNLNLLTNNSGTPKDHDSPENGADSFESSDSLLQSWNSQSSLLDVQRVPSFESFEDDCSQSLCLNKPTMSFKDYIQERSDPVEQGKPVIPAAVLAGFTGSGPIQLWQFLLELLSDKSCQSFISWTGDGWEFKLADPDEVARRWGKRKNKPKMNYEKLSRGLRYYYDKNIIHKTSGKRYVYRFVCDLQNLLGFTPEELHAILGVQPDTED
As to conditions: protein: recombinant; tags: N-terminal GST; dsDNA, one strand shown. The gist of the method: as §1

Experiment [14] deals with T9, SPDEF (Homo sapiens, UniProt O95238 1-335).
T9 sequence: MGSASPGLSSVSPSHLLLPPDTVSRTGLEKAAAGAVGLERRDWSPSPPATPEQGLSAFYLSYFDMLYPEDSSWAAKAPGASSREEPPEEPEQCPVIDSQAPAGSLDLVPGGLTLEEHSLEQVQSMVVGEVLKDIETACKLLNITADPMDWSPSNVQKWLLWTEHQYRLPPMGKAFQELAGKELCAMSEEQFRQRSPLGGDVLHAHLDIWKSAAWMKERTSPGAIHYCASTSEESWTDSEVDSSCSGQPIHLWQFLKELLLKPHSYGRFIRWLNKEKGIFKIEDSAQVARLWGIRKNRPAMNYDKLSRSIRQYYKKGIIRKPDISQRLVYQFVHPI
As to conditions: protein: recombinant; tags: N-terminal GST; dsDNA, one strand shown. In a few lines: as §1

Experiment [15] concerns the target T10, ETV7 (Homo sapiens, UniProt Q9Y603 1-341).
T10 sequence: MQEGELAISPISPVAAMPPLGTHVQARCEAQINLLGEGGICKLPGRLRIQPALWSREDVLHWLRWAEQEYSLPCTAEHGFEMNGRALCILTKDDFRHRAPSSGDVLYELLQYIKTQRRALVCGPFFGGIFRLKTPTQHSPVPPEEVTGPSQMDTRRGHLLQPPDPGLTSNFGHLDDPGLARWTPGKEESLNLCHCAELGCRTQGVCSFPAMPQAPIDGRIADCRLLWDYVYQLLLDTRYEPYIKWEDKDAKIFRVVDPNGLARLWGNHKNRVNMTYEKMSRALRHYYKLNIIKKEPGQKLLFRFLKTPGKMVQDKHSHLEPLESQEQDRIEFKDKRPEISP
As to conditions: protein: recombinant; tags: N-terminal GST; dsDNA, one strand shown. The gist of the method:
as §1

Experiment [16] concerns the target T11, ELF5 (Homo sapiens, UniProt Q9UKW6-2 1-255).
T11 sequence: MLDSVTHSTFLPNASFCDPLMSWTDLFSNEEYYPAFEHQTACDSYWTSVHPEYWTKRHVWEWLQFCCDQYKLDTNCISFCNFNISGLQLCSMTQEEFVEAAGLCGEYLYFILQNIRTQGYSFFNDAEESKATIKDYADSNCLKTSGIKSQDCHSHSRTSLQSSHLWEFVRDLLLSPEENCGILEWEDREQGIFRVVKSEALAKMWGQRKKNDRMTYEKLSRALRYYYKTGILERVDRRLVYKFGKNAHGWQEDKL
As to conditions: protein: recombinant; tags: N-terminal GST; dsDNA, one strand shown. In a few lines:
as §1

The target in experiment [17] is T12, ETV3 (Homo sapiens, UniProt P41162-2 1-143).
T12 sequence: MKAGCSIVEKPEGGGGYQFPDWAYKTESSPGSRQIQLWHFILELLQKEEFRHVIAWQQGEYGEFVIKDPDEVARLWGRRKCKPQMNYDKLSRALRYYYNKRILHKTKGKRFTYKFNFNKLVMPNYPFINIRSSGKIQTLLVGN
As to conditions: protein: recombinant; tags: N-terminal GST; dsDNA, one strand shown. In a few lines: as §1

The target of experiment [18] is ETV6 (Homo sapiens, UniProt P41212 1-452). As to conditions: protein: recombinant; tags: N-terminal GST; dsDNA, one strand shown. In a few lines:
as §1

Sequence of CRX (O43186 whole entry): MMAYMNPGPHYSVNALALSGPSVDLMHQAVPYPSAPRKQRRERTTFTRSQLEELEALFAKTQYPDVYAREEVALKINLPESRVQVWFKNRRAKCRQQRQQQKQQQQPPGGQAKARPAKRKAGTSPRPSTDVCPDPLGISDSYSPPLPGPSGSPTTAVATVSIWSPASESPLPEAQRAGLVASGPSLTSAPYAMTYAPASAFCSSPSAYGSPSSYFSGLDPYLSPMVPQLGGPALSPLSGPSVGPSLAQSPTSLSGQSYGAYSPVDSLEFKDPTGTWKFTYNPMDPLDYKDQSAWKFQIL
Sequence of ELF4 (Q99607 whole entry): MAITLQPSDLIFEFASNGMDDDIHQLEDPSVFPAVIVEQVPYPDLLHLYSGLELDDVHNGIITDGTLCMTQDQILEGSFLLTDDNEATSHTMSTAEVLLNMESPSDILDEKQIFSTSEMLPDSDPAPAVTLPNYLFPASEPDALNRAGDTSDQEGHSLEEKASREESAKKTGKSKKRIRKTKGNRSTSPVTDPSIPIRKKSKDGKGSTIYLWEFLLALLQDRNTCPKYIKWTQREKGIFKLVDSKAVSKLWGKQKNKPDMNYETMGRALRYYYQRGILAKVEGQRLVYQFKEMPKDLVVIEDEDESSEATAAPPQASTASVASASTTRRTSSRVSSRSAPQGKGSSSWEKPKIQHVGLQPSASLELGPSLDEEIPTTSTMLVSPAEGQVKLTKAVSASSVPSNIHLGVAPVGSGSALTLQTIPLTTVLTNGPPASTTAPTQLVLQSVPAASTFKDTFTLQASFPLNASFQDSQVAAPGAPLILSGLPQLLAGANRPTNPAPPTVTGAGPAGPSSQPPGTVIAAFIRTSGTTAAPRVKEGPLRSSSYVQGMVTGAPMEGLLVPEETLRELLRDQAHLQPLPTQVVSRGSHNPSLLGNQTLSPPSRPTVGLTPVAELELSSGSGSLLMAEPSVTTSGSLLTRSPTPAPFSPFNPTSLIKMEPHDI
Sequence of ETV5 (P41161 whole entry): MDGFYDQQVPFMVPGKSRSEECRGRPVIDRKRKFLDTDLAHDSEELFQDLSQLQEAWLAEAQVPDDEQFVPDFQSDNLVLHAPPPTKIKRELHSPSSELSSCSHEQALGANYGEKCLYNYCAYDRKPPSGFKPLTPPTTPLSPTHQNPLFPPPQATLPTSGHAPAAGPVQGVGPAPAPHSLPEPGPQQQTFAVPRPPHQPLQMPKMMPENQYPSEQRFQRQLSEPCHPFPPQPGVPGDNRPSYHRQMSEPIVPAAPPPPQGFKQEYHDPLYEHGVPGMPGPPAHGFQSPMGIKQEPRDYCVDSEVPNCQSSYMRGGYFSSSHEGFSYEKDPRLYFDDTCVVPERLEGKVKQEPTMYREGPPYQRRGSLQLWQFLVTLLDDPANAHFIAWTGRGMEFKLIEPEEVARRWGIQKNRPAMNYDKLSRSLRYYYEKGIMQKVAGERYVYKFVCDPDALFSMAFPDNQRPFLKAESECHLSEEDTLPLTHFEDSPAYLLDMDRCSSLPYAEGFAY
Sequence of HSF1 (Q00613 whole entry): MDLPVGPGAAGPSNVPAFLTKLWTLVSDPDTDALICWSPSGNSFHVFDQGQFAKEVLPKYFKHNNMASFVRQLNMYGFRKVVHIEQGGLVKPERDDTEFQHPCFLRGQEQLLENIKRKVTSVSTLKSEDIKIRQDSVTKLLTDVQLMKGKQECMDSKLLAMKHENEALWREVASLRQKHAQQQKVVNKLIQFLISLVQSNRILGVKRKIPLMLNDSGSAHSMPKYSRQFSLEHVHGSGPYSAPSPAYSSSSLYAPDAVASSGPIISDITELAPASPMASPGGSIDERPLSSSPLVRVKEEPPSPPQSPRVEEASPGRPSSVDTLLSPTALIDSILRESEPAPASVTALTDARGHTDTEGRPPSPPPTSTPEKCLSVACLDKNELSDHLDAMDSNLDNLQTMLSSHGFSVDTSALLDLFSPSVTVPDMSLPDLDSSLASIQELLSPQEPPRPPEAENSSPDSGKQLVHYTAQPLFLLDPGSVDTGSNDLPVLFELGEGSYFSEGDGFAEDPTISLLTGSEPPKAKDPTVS
Sequence of ETV6 (P41212 whole entry): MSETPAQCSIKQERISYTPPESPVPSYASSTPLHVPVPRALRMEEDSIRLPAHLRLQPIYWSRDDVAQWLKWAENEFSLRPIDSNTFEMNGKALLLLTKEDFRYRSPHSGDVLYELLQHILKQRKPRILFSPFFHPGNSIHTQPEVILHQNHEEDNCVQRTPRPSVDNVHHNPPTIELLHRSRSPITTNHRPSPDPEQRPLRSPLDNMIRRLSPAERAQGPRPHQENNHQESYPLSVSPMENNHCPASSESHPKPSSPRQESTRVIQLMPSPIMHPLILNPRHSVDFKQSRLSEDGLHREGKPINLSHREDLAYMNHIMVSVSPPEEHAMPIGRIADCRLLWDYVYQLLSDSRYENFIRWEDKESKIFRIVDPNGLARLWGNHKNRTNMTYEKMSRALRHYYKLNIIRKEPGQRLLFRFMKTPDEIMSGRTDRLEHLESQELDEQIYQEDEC
Sequence of ETV1 (P50549 whole entry): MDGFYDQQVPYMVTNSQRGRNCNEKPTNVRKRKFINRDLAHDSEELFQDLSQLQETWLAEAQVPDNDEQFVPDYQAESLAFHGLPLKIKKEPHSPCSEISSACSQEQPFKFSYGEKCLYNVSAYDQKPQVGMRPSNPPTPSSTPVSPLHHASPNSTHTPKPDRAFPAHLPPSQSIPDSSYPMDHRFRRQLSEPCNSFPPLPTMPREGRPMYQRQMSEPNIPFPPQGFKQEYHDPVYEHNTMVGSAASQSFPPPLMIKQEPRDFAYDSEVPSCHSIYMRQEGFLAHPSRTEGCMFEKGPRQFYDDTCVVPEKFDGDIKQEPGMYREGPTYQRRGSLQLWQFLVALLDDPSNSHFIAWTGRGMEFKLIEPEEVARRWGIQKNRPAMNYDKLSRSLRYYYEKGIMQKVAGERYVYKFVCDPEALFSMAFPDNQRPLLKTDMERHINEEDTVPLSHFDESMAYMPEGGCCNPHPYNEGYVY

For the sequence TAATTA, the binding signal was 1.22 fold enrichment (6-mer frequency, TF over GST control) in experiment [1]; 1.31 fold enrichment (6-mer frequency, TF over GST control) in experiment [2]; 1.81 fold enrichment (6-mer frequency, TF over GST control) in [3]; 1.4 fold enrichment (6-mer frequency, TF over GST control) in experiment [4]; 1.23 fold enrichment (6-mer frequency, TF over GST control) in experiment [5]; 1.17 fold enrichment (6-mer frequency, TF over GST control) in experiment [6]. Besides, the binding signal was 1.35 fold enrichment (6-mer frequency, TF over GST control) in experiment [7]; 1.3 fold enrichment (6-mer frequency, TF over GST control) in experiment [8]; 2.74 fold enrichment (6-mer frequency, TF over GST control) in experiment [9]; 1.33 fold enrichment (6-mer frequency, TF over GST control) in [10]; 1.24 fold enrichment (6-mer frequency, TF over GST control) in experiment [11]; 1.23 fold enrichment (6-mer frequency, TF over GST control) in experiment [12]. For the same sequence, the binding signal in experiment [13] is 1.34 fold enrichment (6-mer frequency, TF over GST control); in experiment [14], 1.24 fold enrichment (6-mer frequency, TF over GST control); in experiment [15], 1.35 fold enrichment (6-mer frequency, TF over GST control); in experiment [16] it was 1.2 fold enrichment (6-mer frequency, TF over GST control); in experiment [17] it was 1.19 fold enrichment (6-mer frequency, TF over GST control); in experiment [18], 1.36 fold enrichment (6-mer frequency, TF over GST control).
